Among the data in PMC8384837, “Expanding the binding specificity for RNA recognition by a PUF domain” are binding signal values, retold here.

One experiment has as its target PUM1 PUF domain R5-SGR (Homo sapiens, UniProt Q14671 828-1176, C1007S;R1008G;Q1011R). Kind of experiment: yeast three-hybrid, YBZ-1, SC-Leu-His + 0.5 mM 3-AT, 4 days. The settings on record: tags: N-Gal4 AD-HA kept; label: inside an RPR1-promoter hybrid RNA with tandem MS2 sites; ssRNA. In short, it runs like this: (§1)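 Sequencing with Illumina followed PCR amplification of the repeat regions from transformants grown four days on SC-Leu (input) or SC-Leu-His + 0.5 mM 3-AT (selection). The transformants were strain YBZ-1 with a LexA–MS2 coat fusion and a HIS3 reporter, carrying Pumilio-1 PUF domain libraries and matching RNA elements. The interaction score is the log change in variant frequency from input to selection, computed in log2 with a pseudocount of 1 for absent variants.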
In the case of “GGCUAGAACUAGUGGAUCCCCCGGCGCCCGGCGGCUCGAGCCCGGGUAAGUGUUAAUAGUCUGCAUGCCGCCGGGCGCCAUGCCUGCAGGUCGACUCUAGAAAACAUG”, the binding signal is 0.78 log2 enrichment (interaction score).
Still for that read-out and setting: with “GGCUAGAACUAGUGGAUCCCCCGGCGCCCGGCGGCUCGAGCCCGGGUAAGUGUCAAUAGUCUGCAUGCCGCCGGGCGCCAUGCCUGCAGGUCGACUCUAGAAAACAUG” the figure was 6.98 log2 enrichment (interaction score).
Same read-out and setting: with “GGCUAGAACUAGUGGAUCCCCCGGCGCCCGGCGGCUCGAGCCCGGGUAAGUGUAAAUAGUCUGCAUGCCGCCGGGCGCCAUGCCUGCAGGUCGACUCUAGAAAACAUG” the figure was 1.55 log2 enrichment (interaction score).

A further experiment addresses PUM1 PUF domain R5-FRS (Homo sapiens, UniProt Q14671 828-1176, C1007F;Q1011S). Described as above. The settings on record: tags: N-Gal4 AD-HA kept; label: inside an RPR1-promoter hybrid RNA with tandem MS2 sites; ssRNA. Summed up: as §1
As for “GGCUAGAACUAGUGGAUCCCCCGGCGCCCGGCGGCUCGAGCCCGGGUAAGUGUUAAUAGUCUGCAUGCCGCCGGGCGCCAUGCCUGCAGGUCGACUCUAGAAAACAUG”, the binding signal was 3.13 log2 enrichment (interaction score).
On the same count and under the same terms, with “GGCUAGAACUAGUGGAUCCCCCGGCGCCCGGCGGCUCGAGCCCGGGUAAGUGUCAAUAGUCUGCAUGCCGCCGGGCGCCAUGCCUGCAGGUCGACUCUAGAAAACAUG” the figure was 2.38 log2 enrichment (interaction score); with “GGCUAGAACUAGUGGAUCCCCCGGCGCCCGGCGGCUCGAGCCCGGGUAAGUGUAAAUAGUCUGCAUGCCGCCGGGCGCCAUGCCUGCAGGUCGACUCUAGAAAACAUG”, 0.74 log2 enrichment (interaction score).

For the next experiment, the target named is PUM1 PUF domain R8-SFK (Homo sapiens, UniProt Q14671 828-1176, N1122S;Y1123F;Q1126K). The description is as above. The conditions noted are these: tags: N-Gal4 AD-HA kept; label: inside an RPR1-promoter hybrid RNA with tandem MS2 sites; ssRNA. In short, it runs like this: as §1
As for “GGCUAGAACUAGUGGAUCCCCCGGCGCCCGGCGGCUCGAGCCCGGGUAAGGGUAAAUAGUCUGCAUGCCGCCGGGCGCCAUGCCUGCAGGUCGACUCUAGAAAACAUG”, the binding signal was 2.09 log2 enrichment (interaction score).
Same read-out and setting: with “GGCUAGAACUAGUGGAUCCCCCGGCGCCCGGCGGCUCGAGCCCGGGUAAGUGUAAAUAGUCUGCAUGCCGCCGGGCGCCAUGCCUGCAGGUCGACUCUAGAAAACAUG” the figure was 5.06 log2 enrichment (interaction score).
Still for that read-out and setting: with “GGCUAGAACUAGUGGAUCCCCCGGCGCCCGGCGGCUCGAGCCCGGGUAAGCGUAAAUAGUCUGCAUGCCGCCGGGCGCCAUGCCUGCAGGUCGACUCUAGAAAACAUG” the figure was 5.53 log2 enrichment (interaction score).
